Out of some 39,000 compounds screened, about 3,300 (8.5%) were called active. The sample holds actives, similar compounds and a random draw of the others, so the mix is not that of the screen.
These compounds were tested on HepG2 (assay: cytotoxicity call (relative viability < 0.9)). Details: 10 µM.

SMILES | cytotoxicity call
COc1ccc2cc(-c3cc(-c4cc(Cl)cc(Cl)c4)nn3[C@@H](C)c3ccc(C(=O)NCCC(=O)O)cc3)ccc2c1 | inactive
Nc1ncnc2c1c(I)cn2[C@@H]1O[C@H](CO)[C@@H](O)[C@H]1O | active
OCc1ccc(O[C@@H]2O[C@H](CO)[C@@H](O)[C@H](O)[C@H]2O)cc1 | inactive
C[C@@H]1CN([C@@H](C)CO)S(=O)(=O)c2ccc(C#CC3CC3)cc2O[C@H]1CN(C)Cc1ccccc1F | inactive
O=C(C[C@H]1C=C[C@@H](NC(=O)c2cccc(F)c2)[C@@H](CO)O1)NCCN1CCCC1 | inactive
N#CC(=Cc1ccc(O)c(O)c1)C(N)=O | inactive
Cc1noc(C)c1S(=O)(=O)Nc1ccc2c(c1)C(=O)N([C@H](C)CO)C[C@H](C)[C@@H](CN(C)Cc1ccccc1)OCCCC[C@@H](C)O2 | inactive
COc1ccc(NC(=O)Nc2ccc3c(c2)C(=O)N([C@H](C)CO)C[C@@H](C)[C@@H](CN(C)C(=O)c2ccccc2)OCCCC[C@H](C)O3)cc1 | inactive
Cc1noc(C)c1NC(=O)Nc1ccc2c(c1)C(=O)N([C@@H](C)CO)C[C@H](C)[C@H](CN(C)C(=O)Nc1ccc3c(c1)OCO3)OCCCC[C@H](C)O2 | inactive
C[C@@H]1CN([C@H](C)CO)C(=O)CCCn2nncc2CO[C@H]1CN(C)S(=O)(=O)c1ccc(Cl)cc1 | inactive
O=C(Cn1cc(CN2C(=O)COC[C@H]2c2ccccc2)nn1)N1CCC2(CC1)C(=O)NCN2c1ccccc1 | inactive
COc1ccc(CN(C)C[C@H]2Oc3ccc(NC(=O)Nc4cccc5ccccc45)cc3C(=O)N([C@H](C)CO)C[C@@H]2C)cc1 | inactive
N=C(N)NCCS | inactive
Cn1c(=O)c2[nH]cnc2n(C)c1=O.NCCN | inactive
Cc1ccc(S(=O)(=O)Oc2ccc(/N=N/c3ccc(-c4ccc(/N=N/c5c(O)ccc6cc(S(=O)(=O)O)cc(S(=O)(=O)O)c56)c(C)c4)cc3C)cc2)cc1 | inactive
C[C@@H]1CCCCO[C@@H](CN(C)C(=O)Nc2ccc(C(F)(F)F)cc2)[C@H](C)CN([C@H](C)CO)C(=O)c2cc(NS(=O)(=O)c3ccc(Cl)cc3)ccc2O1 | inactive

SMILES | cytotoxicity call
Cc1cc2n(n1)CCN(C(=O)[C@H]1CC[C@@H](N)C1)C2 | inactive
COc1ccc(S(=O)(=O)N(C)C[C@H]2Oc3ccc(NS(=O)(=O)c4ccc(F)cc4)cc3CC(=O)N([C@H](C)CO)C[C@H]2C)cc1 | inactive
O=C(CC(=O)N1CCOCC1)N1CCOCC1 | inactive
Cn1c(C(=O)N2CCCO[C@@H](Cn3cccn3)C2)cc(=O)n(C)c1=O | inactive
C[C@@H]1CCCCO[C@H](CN(C)C(=O)Nc2ccc3c(c2)OCO3)[C@H](C)CN([C@@H](C)CO)C(=O)c2cc(NS(=O)(=O)c3ccc(Cl)cc3)ccc2O1 | inactive
O=C(C[C@@H]1C[C@@H]2c3cc(NS(=O)(=O)c4ccc(F)cc4)ccc3O[C@@H]2[C@H](CO)O1)NCCc1ccccc1 | inactive
O=C(C[C@@H]1CC[C@H]2[C@@H](COC[C@@H](O)CN2C(=O)c2ccccn2)O1)NC1CCC1 | inactive
O=C(C[C@H]1C[C@H]2c3cc(NC(=O)c4ccc5c(c4)OCO5)ccc3O[C@H]2[C@H](CO)O1)NCc1cccnc1 | inactive
O=C(C[C@H]1CC[C@@H]2[C@H](COC[C@H](O)CN2C(=O)c2cccnc2)O1)NCc1ccc(-c2ccccc2)cc1 | inactive
C=CCNC(=O)[C@H]1[C@@H]2C(=O)O[C@@H](c3ccccc3)[C@@H](c3ccccc3)N2[C@@H](c2ccccc2OCCO)[C@]12C(=O)N(C(=O)OCCOC)c1ccc(C#CC3(O)CCCCCC3)cc12 | active
COCC1=C(C(=O)OC(C)OC(=O)OC(C)C)N2C(=O)C(NC(=O)C(=NOC)c3csc(N)n3)C2SC1 (stereo not given) | inactive
O=C1[N-]C(=O)C(c2ccccc2)(c2ccccc2)N1.[Na+] | inactive
COc1ccc(S(=O)(=O)Nc2ccc3c(c2)C(=O)N([C@@H](C)CO)C[C@@H](C)[C@@H](CN(C)C(=O)CCC(F)(F)F)OCCCC[C@@H](C)O3)cc1 | inactive
CCCCOc1ccc(C(=O)CCN2CCCCC2)cc1.Cl | active
C=CCC[C@H](Cc1ccc(F)cc1)C(=O)OC[C@H](Cc1c[nH]c2ccccc12)NC(=O)[C@@H](CC=C)CC(=O)N[C@H](CO)Cc1ccccc1 | active
